RE007 growth inh: qHTS Assay for Inhibitors of the HIV-1 protein Vpr. S. pombe RE007 Vpr strain, BacTiter-Glo ATP luminescence, 24 h. AID 651644, 2012. 0.21% of 360,000 active. Potency, µM (highest dose often 92.2 µM), actives largely listed as inhibitors; active = well fitted falling curve with a large enough effect; inconclusive = small, poorly fitted or top-dose-only effect; inactive = no such curve, though single readings can be large or run the other way; also: nearly all actives have a fitted effect of over 50% in size
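Fission yeast RE007 carrying one integrated HIV-1 vpr copy, seeded at OD 0.01 in PMG+AL medium with 23 nL pinned compound. Grown 24 h at 30 degrees; viability read by BacTiter-Glo luminescence after 5 min.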
AmpC no deterg: qHTS Inhibitors of AmpC Beta-Lactamase (assay without detergent); Potency, µM (titrated, usually from 57.1 µM), actives largely listed as inhibitors; AmpC nitrocefin hydrolysis, absorbance 480 nm, 0.0001% Triton; 0.52% of 330,000 active; also: nearly all actives have a fitted effect of over 20% in size
Target sequence (P00811 whole entry, looked up): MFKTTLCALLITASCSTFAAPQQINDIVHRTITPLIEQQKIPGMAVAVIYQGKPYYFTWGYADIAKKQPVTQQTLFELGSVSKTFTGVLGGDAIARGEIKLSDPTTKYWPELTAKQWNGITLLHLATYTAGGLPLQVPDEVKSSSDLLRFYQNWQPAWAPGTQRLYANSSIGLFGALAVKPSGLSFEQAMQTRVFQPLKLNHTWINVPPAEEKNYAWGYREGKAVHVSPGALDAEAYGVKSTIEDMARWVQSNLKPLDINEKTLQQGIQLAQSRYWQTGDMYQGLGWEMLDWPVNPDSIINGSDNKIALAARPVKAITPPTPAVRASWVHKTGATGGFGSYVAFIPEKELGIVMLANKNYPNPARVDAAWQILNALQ
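20 mM phosphate pH 7.0 + 0.01% (detergent screen) or 0.0001% Triton X-100; 5.3 nM AmpC reagent; cpd preinc 15 min RT; nitrocefin (800 uM stock) to start; A480 q20 s × 4 min; Activity was normalised to no-enzyme and no-compound control wells.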
AmpC inh detg: qHTS Inhibitors of AmpC Beta-Lactamase (assay with detergent). AmpC hydrolysis of nitrocefin, absorbance 480 nm, 0.01% Triton. Potency, µM (top dose mostly 114 µM), most hits filed as inhibitors. 0.041% of 370,000 active. AID 485294, 2010; also: nearly all actives have a fitted effect of over 25% in size
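20 mM phosphate pH 7.0 + 0.01% (detergent screen) or 0.0001% Triton X-100; 5.3 nM AmpC reagent; cpd preinc 15 min RT; nitrocefin (800 uM stock) to start; A480 q20 s × 4 min; Activity was normalised to no-enzyme and no-compound control wells.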
Sm TGR block: qHTS Assay for the Inhibitors of Schistosoma Mansoni Peroxiredoxins | purified TGR, DTNB reduction, TNB absorbance 405 nm | Potency, µM (series often up to 114 µM), most hits filed as inhibitors | 3% of 360,000 active; also: nearly all actives have a fitted effect of over 60% in size
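TGR 20 nM + NADPH 100 uM (dispensed conc.), cpd preinc 15 min RT; start with NADPH (500 uM addition) then DTNB (15 mM addition). Kinetic TNB absorbance, 405 nm filter. Four-parameter Hill fit across titration.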
AMA1-RON2 inh: qHTS for Inhibitors of AMA1-RON; Towards Development of Antimalarial Drug Lead: Primary Screen. Plasmodium falciparum AMA1 (3D7) - RON2 peptide interaction. Potency, µM (highest dose often 58.2 µM), most hits filed as inhibitors. AlphaScreen AMA1-biotinylated RON2 peptide binding. 0.2% of 360,000 active; also: nearly all actives have a fitted effect of over 45% in size
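AMA1 (3D7) with his tag at 25 nM final met compounds first, then biotinylated RON2 peptide at 25 nM; detection used donor plus acceptor beads, 10 µg/mL apiece, read by AlphaScreen after 30 min at room temperature.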
Each line names hits and unclear results; the compound was inactive in the other large screens. This is a sample that favours compounds with a hit; in the whole collection about 3.2% have one here. Unless noted, calls follow the shape of the dose curve; as a rule, active = well fitted curve in the direction sought with a large enough effect; inconclusive = small, poorly fitted or top-dose-only effect, or another doubt; inactive = no such curve, though single readings can be large; an effect the other way counts as inactive or inconclusive.

O=C(/C=C\c1ccco1)Nc1nc(-c2ccccc2)cs1	Sm TGR block inconclusive
COc1ccc2c(c1)CCc1c(C(=O)Nc3c(C)nn(Cc4ccc(Cl)c(Cl)c4)c3C)noc1-2	none (no result: RE007 growth inh, AmpC no deterg, AMA1-RON2 inh)
Cc1cccc(N2CCN(C(=O)Cn3sc4nc(C)cc(C)c4c3=O)CC2C)c1 (stereo not given)	RE007 growth inh inconclusive, AmpC inh detg 50µM
CCC(NC(=O)C(C)NC)C(=O)N1CCCC1C(=O)NC1CCCc2ccccc21 (stereo not given)	Sm TGR block 32µM
Clc1ccccc1CN1CCN(/N=C/C=C/c2ccco2)CC1	Sm TGR block 16µM, AMA1-RON2 inh inconclusive
COC(=O)c1sc(NC(=O)/C=C/c2ccc(C)o2)nc1C	Sm TGR block 45µM
CCOc1ccc(C2=C(C(C)=O)Sc3nnc(C)n3N2C(C)=O)cc1	none (no result: RE007 growth inh, AmpC no deterg, AMA1-RON2 inh)
CCn1c(=O)cc(OCC(=O)Nc2ccccc2Cl)c2ccccc21	none (no result: RE007 growth inh, AmpC no deterg, AMA1-RON2 inh)
CCNC(=O)CN1C(=O)NC(Cc2ccccc2)(Cc2ccccc2)C1=O	none
COc1ccc(C2C(=O)N(C3CCCCC3)CC(=O)N2Cc2ccco2)cc1 (stereo not given)	Sm TGR block 32µM
C=CCOC(=O)C(=O)/C=C/c1csc2ccccc12	Sm TGR block 28µM
Cc1ccccc1NC(=O)CSc1ccc(-c2ccco2)nn1	none
CCOC(=O)COc1ccc(/C=C2\C(=O)NC(=S)N(c3ccc(OC)cc3)C2=O)cc1OC	Sm TGR block 14µM
O=C(Nc1ccc(Oc2ccccc2)nc1)C1CCCCN1Cc1cccc(O)c1 (stereo not given)	none
CCN(Cc1ccccc1)C(=O)Cn1c(=O)n(-c2ccc(F)c(Cl)c2)c(=O)c2sc3ccccc3c21	none (no result: RE007 growth inh, AmpC no deterg, AMA1-RON2 inh)
O=Cc1[nH]c2ccccc2c1N(C(=O)CCl)c1ccccc1	Sm TGR block 0.89µM
CCOC(=O)CSc1nc2cc(OC)c(OC)cc2c2nc(-c3ccccc3)nn12	none (no result: RE007 growth inh, AmpC no deterg, AMA1-RON2 inh)
NC(=O)C1=C[C@@H](c2ccccc2)C[C@@H](OCc2ccc(CO)cc2)O1	Sm TGR block 50µM
O=C(O)c1cccc(-n2cccc2/C=C/[N+](=O)[O-])c1	Sm TGR block 4.5µM
Cc1cc2cc(C(c3nnnn3CC3CCCO3)N3CCCc4ccccc43)c(=O)[nH]c2cc1C (stereo not given)	Sm TGR block inconclusive
CCOC(=O)c1c(C)[nH]c(C(=O)OC)c1CCC(=O)OC	none
Cc1cc(C(=O)CS(=O)(=O)c2ccccc2)cc(C)c1O	Sm TGR block 22µM
Cc1cc(C(=O)CS(=O)(=O)c2ccc(F)cc2)cc(C)c1O	Sm TGR block 14µM
COc1ccc(CCN(C)C(=O)COC(=O)/C=C/c2ccc(C)o2)cc1OC	Sm TGR block 15.8µM
O=C(Nc1ccc(Cl)cc1)[C@@H]1[C@@H]2C(=O)N(c3ccc(Cl)cc3)C(=O)[C@@H]2[C@H]2C=CC=NN21	Sm TGR block 50µM
Cc1cc(OCC(=O)NCC2CCC(C(=O)O)CC2)c2c(C)c(Cc3ccccc3)c(=O)oc2c1 (stereo not given)	Sm TGR block 32µM
O=C(O)CCc1ccc(-c2cccs2)n1Cc1ccco1	Sm TGR block inconclusive
Clc1cccc(Nc2ncnc3c2nc2n3CCCCC2)c1	none (no result: RE007 growth inh, AmpC no deterg, AMA1-RON2 inh)
CCOC(=O)c1[nH]c(Cc2[nH]c(C(=O)OCC)c(C)c2CCC(=O)OC)c(CCC(=O)OC)c1C	AmpC inh detg inconclusive, Sm TGR block 7.94µM, AMA1-RON2 inh inconclusive
COc1ccc(/C=C/C(=O)NC(=S)NNC(=O)[C@H]2C[C@@H]2c2ccccc2)cc1OC	AmpC no deterg 7.1µM
CC1(C)CC(=O)C(C(C#Cc2ccccc2)C2=C(O)CC(C)(C)CC2=O)=C(O)C1	Sm TGR block 4µM
CCCCCSc1nncc(=O)[nH]1	none
COC(=O)c1cc2sc(C)cc2n1Cc1nc(-c2ccc(C)cc2)oc1C	none (no result: RE007 growth inh, AmpC no deterg, AMA1-RON2 inh)
CCOC(=O)c1ccccc1NC(=O)NC(C)c1c(-n2cccc2)sc(C)c1C (stereo not given)	none (no result: RE007 growth inh, AmpC no deterg, AMA1-RON2 inh)
O=C(CN(c1ccc(Cl)cc1)S(=O)(=O)c1ccc(Cl)c([N+](=O)[O-])c1)NCCc1ccccc1	none (no result: Sm TGR block)
CC1CC(C)CN(C(=O)c2ccc(-c3ccc([N+](=O)[O-])cc3)o2)C1 (stereo not given)	RE007 growth inh inconclusive, Sm TGR block 3.2µM, AMA1-RON2 inh inconclusive

Screens: PubChem, National Center for Advancing Translational Sciences (NCATS)
